The assay concerns the target Neuropilin-1 (Homo sapiens) (UniProt O14786). The assay is described as follows: blockers of CendR peptide binding to NRP-1 – biochemical, FP and AlphaScreen panel, dose response (AID 651650). The note with it: NRP-1 b1b2 / RPARPAR peptide binding, FP or AlphaScreen; run 1, at 100 µM (top of the series).
Sequence of Neuropilin-1 (Homo sapiens) (O14786 whole entry, looked up): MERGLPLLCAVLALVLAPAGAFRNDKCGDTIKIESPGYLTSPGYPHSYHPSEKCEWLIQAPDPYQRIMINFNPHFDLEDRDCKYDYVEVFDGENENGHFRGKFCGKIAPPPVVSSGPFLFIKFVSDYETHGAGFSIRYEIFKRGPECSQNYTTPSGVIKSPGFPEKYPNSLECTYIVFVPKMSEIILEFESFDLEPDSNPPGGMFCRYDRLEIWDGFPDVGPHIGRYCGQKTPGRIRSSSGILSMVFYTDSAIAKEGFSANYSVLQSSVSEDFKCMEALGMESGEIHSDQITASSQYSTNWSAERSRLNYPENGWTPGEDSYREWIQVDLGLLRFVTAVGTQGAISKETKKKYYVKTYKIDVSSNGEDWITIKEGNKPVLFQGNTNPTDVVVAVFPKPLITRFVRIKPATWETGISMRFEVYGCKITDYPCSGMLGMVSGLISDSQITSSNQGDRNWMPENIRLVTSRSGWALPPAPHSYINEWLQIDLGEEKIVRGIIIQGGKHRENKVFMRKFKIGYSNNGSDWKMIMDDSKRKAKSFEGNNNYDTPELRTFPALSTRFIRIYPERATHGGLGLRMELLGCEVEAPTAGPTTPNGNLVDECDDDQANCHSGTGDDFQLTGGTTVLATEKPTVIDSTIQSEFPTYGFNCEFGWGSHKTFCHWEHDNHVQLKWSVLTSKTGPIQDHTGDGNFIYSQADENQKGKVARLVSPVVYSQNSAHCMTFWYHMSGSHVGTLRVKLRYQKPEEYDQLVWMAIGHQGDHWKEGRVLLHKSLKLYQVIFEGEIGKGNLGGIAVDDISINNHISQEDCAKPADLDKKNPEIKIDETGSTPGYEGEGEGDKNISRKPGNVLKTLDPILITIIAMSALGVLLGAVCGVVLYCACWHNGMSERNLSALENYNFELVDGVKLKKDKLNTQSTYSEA
On to `Cc1cc2c(=O)[nH]cnc2s1`, for which the inhibition (commonly how much of the control response was suppressed) is 13.4%.
Under `Cc1ccc2c(c1)C(c1ccncc1)=NNC(c1ccc(F)cc1)=N2` stands 36.3%.
Under `CNC(=O)Nc1ccccc1C(=O)NCc1ccccc1` stands 25.7%; under `C#CCOc1nc(C)cc(C)c1S(=O)(=O)c1ccccc1C`, 25.9%.
Under `COc1ccccc1N1CCN(C2CCCN(C(=O)Cn3cccn3)C2)CC1` (configuration not stated) stands 38.2%.
`COc1ccc(Cl)cc1NC(=O)C(C)N1CCc2ccccc21` (configuration not stated): the inhibition was 82.6%.
Under `C=C(C)COc1ccc(-c2[nH]ncc2-c2ccccc2)c(O)c1` stands 16.9%.
Under `Cc1cc2cc(CNC(=O)c3ccc(S(=O)(=O)N4CCOCC4)cc3)ccc2n1C` stands 18.3%.
Under `Cc1ccc(S(=O)(=O)N2[C@@H](c3ccc(Cl)cc3)C(C(=O)OC(C)(C)C)=CC[C@H]2c2ccc(Cl)c(Cl)c2)cc1` stands 72.6%; under `Fc1cnc(N2CCOCC2)nc1N1CCOCC1`, 49%; under `COc1ccc(C(=O)N[C@H](C(=O)Nc2nc3c(s2)CCCC3)C(C)C)cc1`, 22.5%.
`CCOC(=O)[C@@H]1[C@H]2COc3ccccc3[C@@H]2N2C(=O)N(c3ccc(Cl)cc3)C(=O)[C@]12C` gave an inhibition of 48.8%.
Under `Cc1cccc(CN2CCN(C3CN(Cc4cn(Cc5cccc(Cl)c5)nn4)S(=O)(=O)C3)CC2)c1` (configuration not stated) stands 33.2%; under `COC(=O)c1cccc(NC(=S)NCCC2=CCCCC2)c1`, 4.3%; under `CCN(c1ccccc1)S(=O)(=O)c1ccc(C(=O)N(CCCN(C)C)c2nc3cc4c(cc3s2)OCO4)cc1`, 72.6%.
Under `CCN1C(=O)C(=O)c2cc(C)ccc21` stands 13.5%; under `CC(C)C[C@@H](COc1ccccc1)N1CCN(CCc2ccccc2)CCC1=O`, 46.6%.
